These results are taken from PubChem BioAssay AID2284197 (EPA ToxCast).

Activity calls are given as the source filed them. The calls were made as follows: active = hit-call score of the fitted dose curve at least 0.9, where 1 is the maximum; inactive = score below 0.9.

Sequence of human Thyroid Hormone Receptor Alpha (TRa) Agonism, THRA (gene 7067) (P10827 whole entry, looked up): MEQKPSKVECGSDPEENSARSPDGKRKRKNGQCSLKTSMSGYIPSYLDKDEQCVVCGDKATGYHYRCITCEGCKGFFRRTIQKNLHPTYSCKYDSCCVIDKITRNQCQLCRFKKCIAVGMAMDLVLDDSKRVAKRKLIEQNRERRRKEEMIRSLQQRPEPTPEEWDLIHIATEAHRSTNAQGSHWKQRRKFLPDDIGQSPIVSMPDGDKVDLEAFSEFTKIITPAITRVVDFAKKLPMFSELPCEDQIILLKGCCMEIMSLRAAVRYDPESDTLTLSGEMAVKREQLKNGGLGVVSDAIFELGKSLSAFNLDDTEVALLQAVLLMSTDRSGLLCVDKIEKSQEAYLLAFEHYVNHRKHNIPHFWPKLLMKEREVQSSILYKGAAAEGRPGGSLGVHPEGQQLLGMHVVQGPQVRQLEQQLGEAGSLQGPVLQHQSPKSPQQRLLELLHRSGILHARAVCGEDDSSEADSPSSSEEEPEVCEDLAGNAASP

This assay has as its target human Thyroid Hormone Receptor Alpha (TRa) Agonism, THRA (gene 7067) (UniProt P10827). As to the kind of experiment: ERF_TW_NR_COA_hTHRA: Eurofins (ERF) Nuclear Receptor (NR) Functional Coactivator Assay for human Thyroid Hormone Receptor Alpha (TRa) Agonism. The protocol:
ERF_TW_NR_COA_hTHRA is a biochemical, single-readout assay that uses extracted gene-proteins in a cell-free assay. Measurements were taken 0.5 hour after chemical dosing in a 96-well plate. See TRalpha Human Thyroid Hormone NHR Functional Agonist Coactivator Assay, Panlabs.ERF_TW_NR_COA_hTHRA is an assay component calculated from the ERF_TW_NR_COA_hTHRA assay. It is designed to measure TR-FRET using a type of inducible reporter as detected by fluorescence intensity of 7-hydroxy-coumarin with FRET: TR-FRET technology.Data from the assay component ERF_TW_NR_COA_hTHRA_Agonist was analyzed at the assay endpoint, ERF_TW_NR_COA_hTHRA_Agonist, in the positive analysis fitting direction relative to DMSO as the negative control and baseline of activity. Using a type of agonist, gain-of-signal activity can be used to understand changes in protein-protein interaction as they relate to gene THRA. […]
Test compound and/or vehicle is incubated with the 0.25 nM TR alpha LBD-GST and coactivator peptide for 30 minutes at RT. Determination of the amount of complex formed is read spectrofluorimetrically (excitation: 337 nm, emission: 520/490 nm). Test compound-induced increase of fluorescence by 50 percent or more relative to the 0.1 uM T3 response indicates possible TR alpha receptor agonist activity.
`COc1cc(CCC(=O)CC(=O)CCc2ccc(O)c(OC)c2)ccc1O`: the outcome was inactive.
With `O=C(/C=C/c1ccc(O)cc1)CC(=O)/C=C/c1ccc(O)cc1` the entry was “inactive”.
